Screening data: PubChem, National Center for Advancing Translational Sciences (NCATS)
An excerpt weighted towards active compounds, which were near 3.3% of everything screened.
SARS PLpro yeast – qHTS of Yeast-based Assay for SARS-CoV PLP; Potency, µM (titrated, usually from 32.9 µM), for the others: at the top dose activity, positive = growth rescue, usual class: activators; S. cerevisiae expressing SARS-CoV PLpro, growth rescue; 330,000 tested, 0.19% active; calls by dose curve; further: 0% is about no effect; nearly all actives have a fitted effect of over 55% in size
Sm TGR block – qHTS Assay for the Inhibitors of Schistosoma Mansoni Peroxiredoxins | Schistosoma mansoni thioredoxin glutathione reductase (TGR), Q962Y6 | purified TGR, DTNB reduction, TNB absorbance 405 nm | Potency, µM (top dose mostly 114 µM), for the others: at the top dose activity change, negative = inhibition, actives largely listed as inhibitors | 360,000 tested, 3% active; further: on the % scale 0 is the no-effect control and ±100 the full control effect; nearly all actives have a fitted effect of over 60% in size
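First, TGR (20 nM dispensed) and NADPH were mixed with compound. Second, a 15 min room-temperature incubation followed. Third, further NADPH and then DTNB were added to start the reaction. Finally, TNB absorbance was monitored kinetically.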
LmPK inh – qHTS Assay for Inhibitors of Leishmania Mexicana Pyruvate Kinase (LmPK). Potency, µM (doses to about 57.5 µM), without a hit: at the top dose activity change, negative = inhibition, most hits filed as inhibitors. 290,000 tested, 0.37% active. Q27686. purified LmPK, Kinase-Glo ATP luminescence, 1 h; further: on the % scale 0 is the no-effect control and ±100 the full control effect
Target sequence (Q27686 whole entry, looked up): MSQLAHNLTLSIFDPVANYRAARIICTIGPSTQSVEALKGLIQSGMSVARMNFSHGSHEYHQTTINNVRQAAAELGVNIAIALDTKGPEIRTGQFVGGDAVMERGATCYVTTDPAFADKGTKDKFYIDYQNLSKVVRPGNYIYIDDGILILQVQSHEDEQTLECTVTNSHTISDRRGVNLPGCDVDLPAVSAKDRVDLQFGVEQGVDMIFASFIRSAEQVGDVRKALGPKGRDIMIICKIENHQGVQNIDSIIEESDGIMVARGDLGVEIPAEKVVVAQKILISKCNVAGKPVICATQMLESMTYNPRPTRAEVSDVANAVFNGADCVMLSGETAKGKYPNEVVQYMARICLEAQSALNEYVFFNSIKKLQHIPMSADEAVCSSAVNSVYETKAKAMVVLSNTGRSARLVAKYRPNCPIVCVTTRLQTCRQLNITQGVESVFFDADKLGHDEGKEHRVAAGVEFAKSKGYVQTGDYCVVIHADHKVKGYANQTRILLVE
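qHTS format; LmPK 0.1 nM; substrates PEP 0.5 mM and ADP 0.1 mM. One-hour room-temperature incubation, then coupled luciferase luminescence; 0.5 nM enzyme wells mark activation.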
RE007 growth inh – qHTS Assay for Inhibitors of the HIV-1 protein Vpr | S. pombe RE007 Vpr strain, BacTiter-Glo ATP luminescence, 24 h | Potency, µM (series often up to 92.2 µM), inactives show top-dose activity change, negative = less growth, usual class: inhibitors | 360,000 tested, 0.21% active | AID 651644, 2012; active means well fitted falling curve with a large enough effect; inconclusive means small, poorly fitted or top-dose-only effect; inactive means no such curve, though single readings can be large or run the other way; further: on the % scale 0 is the no-effect control and ±100 the full control effect; nearly all actives have a fitted effect of over 50% in size
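Fission yeast RE007 carrying one integrated HIV-1 vpr copy, seeded at OD 0.01 in PMG+AL medium with 23 nL pinned compound. Grown 24 h at 30 degrees; viability read by BacTiter-Glo luminescence after 5 min.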
NS1 inh – qHTS Assay for Inhibitors of Influenza NS1 Protein Function; Potency, µM (highest dose often 46.1 µM), for inactives: at the top dose activity, positive = more growth; 270,000 tested, 0.4% active; calls by dose curve; further: actives are rising curves; nearly all actives have a fitted effect of over 50% in size
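A cell-based growth assay was used: compounds that relieve NS1-induced slow growth of budding yeast raise OD600. Assay medium was yeast nitrogen base with ammonium sulphate and -URA supplement, pH 6.0, with 2% galactose.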
Tb PYK inh – qHTS of Trypanosoma Brucei Inhibitors | Potency, µM (top dose mostly 76.8 µM), for the others: at the top dose activity, negative = inhibition, hits mostly inhibitors | AID 624173, 2012 | TbPYK enzyme, Kinase-Glo Plus ATP luminescence, 45 min | 410,000 tested, 0.12% active | pyruvate kinase (Trypanosoma brucei), Q57TT1; further: on the % scale 0 is the no-effect control and ±100 the full control effect; nearly all actives have a fitted effect of over 50% in size
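Glycolytic pyruvate kinase of T. brucei was incubated with substrate, test compound and 130 uM ADP for 45 minutes at room temperature. Luminescent Kinase-Glo Plus signal was measured after 10 minutes.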
An asterisk follows results filed as active; u = inconclusive; x = no result shown; [ ] = another dose, or the depositor's remark. Unless noted, the call rests on the fitted dose curve; in most records, active means well fitted curve in the direction sought with a large enough effect; inconclusive means small, poorly fitted or top-dose-only effect, or another doubt; inactive means no such curve, though single readings can be large; an effect the other way counts as inactive or inconclusive. Potency means the concentration at half of the fitted maximal effect.

SMILES	SARS PLpro yeast	Sm TGR block	LmPK inh	RE007 growth inh	NS1 inh	Tb PYK inh
CCN(CC)S(=O)(=O)c1cc(-c2ccc(=O)n(C(C)C(=O)Nc3cccc(C#N)c3)n2)ccc1C (stereo not drawn)	x	-8%	x	x	x	0%
Cc1noc(/C=C/c2ccco2)c1S(=O)(=O)N1CCC(C(=O)N2CCc3ccccc3C2)CC1	-4%	11µM*	4%	-5%	9%	-3%
O=c1c2ccccc2ncn1-c1ccc(Cl)cc1	2%	-4%	-2%	6%	-4%	-18%
c1ccc(CSc2ccc(-c3ccco3)nn2)cc1	-27%	22µM*	-18%	-15%	-17%	-10%
Cn1c(=O)c2[nH]c(N=NNc3ccccc3F)nc2n(C)c1=O	0%	40µM*	-7%	0%	-4%	5%
COc1cc2c(cc1/C=C/[N+](=O)[O-])OCO2	-24%	33%	-5%	14µM*	x	-7%
COc1ccccc1C1=NOC(C)(c2nnc(Cc3ccccc3)o2)C1 (stereo not drawn)	0%	1%	x	-7%	x	-1%
COc1cccc(CNC(=O)CSc2ccc(-c3ccco3)nn2)c1	0%	8.9µM*	-2%	5%	x	-3%
O=C(O)c1cccc(Cn2c(Cl)c(/C=N/NC(=O)c3ccccc3O)sc2=O)c1	-1%	40µM*	-1%	3%	1%	-3%
CCN(c1ccccc1)S(=O)(=O)c1ccc(OC)c(NC(=O)c2cc(Cl)ccn2)c1	-5%	45µM*	x	-3%	x	5%
Cc1noc(NS(=O)(=O)c2ccc(NC(=O)CC(C)C)cc2)c1C	-9%	-6%	-1%	6%	2%	10%
O=C(NCc1ccccc1)c1noc2c1CCCC2	-9%	6%	-11%	16µM*	-6%	-4%
O=C(O)CCCN1C(=O)/C(=C/C=C/c2ccco2)SC1=S	0%	1.8µM*	-13%	-5%	5%	-26%
COc1ccc(C(=O)/C=C/c2cc(OC)c(O)c(OC)c2)c(F)c1	-33%	50µM*	0%	-28%	-19%	-7%
CCOc1ccccc1CN1CCN(Cc2ccc3cc(F)ccc3n2)CC1CCO (stereo not drawn)	0%	35µM*	-10%	5%	-3%	-5%
COc1ccc2c(c1)OCC1=C2CCC2(C)C(=O)CC=C12 (stereo not drawn)	-14%	20µM*	-9%	x	-8%	x
COc1cc(CN(CC2CCCO2)C(=O)c2ccc(F)cc2)cc(OC)c1OC (stereo not drawn)	x	1%	x	x	x	-2%
Cc1ccc(C)n1-c1ccc(C(=O)NCc2ccncc2)cc1	1%	22µM*	4%	-9%	x	0%
Cc1cccc(C(=O)NC(Oc2ccccc2)C(Cl)(Cl)Cl)c1 (stereo not drawn)	1%	5%	4%	-16%	u	-26%
COc1cccc(-c2nc3c(C#N)c[nH]n3c2NC2CCCCC2)c1	x	-21%	x	x	x	-4%
CC(=O)Nc1cccc(NC(=O)CSc2cn(CC(=O)N3CCCCCC3)c3ccccc23)c1	x	0%	x	x	x	-9%
COc1ccc(NC(=O)CN2CCN(S(=O)(=O)c3ccc(Cl)cc3)CC2)cc1Cl	-1%	5%	8%	3%	-7%	-1%
C[C@]12CC[C@@H]3[C@H](CCC4=CC(=O)CC[C@]43C)[C@]1(O)CC[C@@]2(O)C(=O)CO	x	x	x	x	0%	x
CNc1ccccc(C(=O)/C=C/c2ccccc2OC)c1=O	-8%	2.8µM*	2%	-28%	6%	-22%
Cc1cc2c(s1)c1c(n2C)C(=O)N(Cc2ccccc2F)C1	-1%	1%	x	x	x	x
SMILES	SARS PLpro yeast	Sm TGR block	LmPK inh	RE007 growth inh	NS1 inh	Tb PYK inh
COc1ccc(CNCCC(c2ccc3c(c2)OCO3)c2ccccc2OC)cc1 (stereo not drawn)	x	1%	x	x	x	-9%
CCCCc1ccc(/C=C2\C(=O)c3ccccc3C(O)=C2C(=O)OCC)cc1	-40%	11µM*	-19%	x	-47%	x
COc1ccc(C(=O)N/N=C/c2sc(=O)n(Cc3cccc(C(=O)O)c3)c2Cl)cc1	2%	22µM*	-2%	20%	11%	-5%
CCC1CCCCN1Cc1ccc(CNS(=O)(=O)c2ccc3c(c2)oc(=O)n3C)o1 (stereo not drawn)	3%	79µM*	3%	-9%	7%	-8%
Cc1cc(Sc2ncnc(N)c2[N+](=O)[O-])ncn1	-2%	0.89µM*	-1%	-16%	2%	-11%
Cc1ccc(S(=O)(=O)N2CCCN(Cc3nc4ccccc4c(=O)[nH]3)CC2)cc1	2%	45µM*	x	5%	x	-1%
CCCC(=O)NC(Nc1c(C)n(C)n(-c2ccccc2)c1=O)C(Cl)(Cl)Cl (stereo not drawn)	0%	x	-2%	12%	1%	0%
COc1ccc(C(=O)Oc2cccc3cccnc23)cc1S(=O)(=O)N1CCOCC1	-7%	-3%[57.1 µM]	2%	32µM*	-44%	-1%
CS(=O)(=O)n1nc(OC(=O)c2cccc3ccccc23)cc1N	-7%	0%	7%	2%	5%	-12%
C/C(N=NC(=[SH+])SCc1ccccc1)=C1\C=CC=CN1.[Cl][Cu]	x	x	x	x	2%	x
C=C1C(=O)O[C@H]2[C@H]1[C@H](OC(=O)CC(=O)O[C@@H]1C[C@@H](C)[C@@H]3C=CC(=O)[C@@]3(C)[C@H]3OC(=O)C(=C)[C@H]13)C[C@@H](C)[C@H]1C=CC(=O)[C@]12C	1%	8.9µM*	15%	-15%	1%	-13%
O=C(COCc1cc(-c2ccc3c(c2)OCO3)on1)NCc1ccc(F)cc1	x	2%	x	x	x	-6%
Cc1ccc(C)c2sc(N3CCN(C(=O)c4ccco4)CC3)nc12	x	56µM*	x	x	x	-1%
C[C@H](NC(=O)c1ccc(Cl)c(Cl)c1)c1ccc(-c2ccccc2)cc1	x	x	x	x	0%	x
CC(C)CC(C(=O)NCC1CCN(Cc2ccc(F)cc2)CC1)N1Cc2ccccc2C1=O (stereo not drawn)	x	0%	x	x	x	6%
Cc1cccc(-n2c(Cn3nc(C)c([N+](=O)[O-])c3C)n[nH]c2=S)c1	5%	-24%	-21%	12%	15%	-29%
CCOc1ccc(C(c2nnnn2C(C)(C)C)N2CCN(C(=O)c3ccco3)CC2)cc1 (stereo not drawn)	1%	-13%	-9%	12%	-2%	1%
COc1ccc(S(=O)(=O)N(CC(=O)Nc2ccc(F)c(Cl)c2)c2ccc(C)cc2)cc1OC	x	-1%	x	x	x	-1%
CN(C)CCCN1C(=O)c2cccc3c([N+](=O)[O-])ccc(c23)C1=O	-22%	28µM*	-4%	x	-25%	-8%
COC(=O)c1[nH]c(C)c(/C(O)=C2\C(=O)C(=O)N(CCN(C)C)C2c2ccc(C)o2)c1C (stereo not drawn)	4%	32µM*	-8%	-11%	-7%	-4%
CCc1ccc(C2=NN(C(C)=O)C(c3ccco3)C2)cc1 (stereo not drawn)	0%	-17%	16µM*	-21%	-5%	-5%
O=C(O)c1ccccc1-c1noc(-c2ccccc2F)n1	0%	-2%	x	x	x	x
